MCF10A rerep – induces DNA re-replication in MCF 10a normal breast cells | MCF 10A DNA re-replication, Hoechst nuclear intensity, 48 h | Potency, µM (top dose mostly 46.1 µM), inactives show top-dose activity, positive = re-replication, actives largely listed as activators | actives 2.9% (n = 350,000); also: % of control where 0% means no effect; nearly all actives have a fitted effect of over 50% in size
SW480 rerep – induces DNA re-replication in SW480 colon adenocarcinoma cells | SW480 DNA re-replication, Hoechst DNA content imaging, 48 h | Potency, µM (highest dose often 46.1 µM), for the others: at the highest dose re-replication activation, actives largely listed as activators | actives 1.8% (n = 340,000) | AID 624297; also: % of control where 0% means no effect; nearly all actives have a fitted effect of over 55% in size
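First, 250 cells per well were seeded. Next, compound or vehicle (23 nL) was pinned in, plates sat 48 hr at 37 C. Finally Hoechst was added for 40 min before fluorescence scanning.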
HT1080NT lethal – kills 2HG-producing HT-1080-NT fibrosarcoma cells; actives 1.6% (n = 360,000); AID 686970; Potency, µM (series often up to 46.1 µM), for inactives: top-dose activity, negative = less viability, actives largely listed as cytotoxic; HT-1080-NT fibrosarcoma viability, CellTiter-Glo ATP luminescence, 48 h;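 also: NT is the 2HG producing partner of a matched IDH1 knockdown line; 0% = DMSO-treated cells and -100% = media-only wells without cells; nearly all actives have a fitted effect of over 55% in size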
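Fibrosarcoma NT cells, 750 per well in 5% FBS RPMI, were exposed to compound for 48 hours. Viability: CellTiter-Glo luminescence.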
KB-3-1 cytotox – kills parental KB-3-1 adenocarcinoma cells; KB-3-1 viability, CellTiter-Glo ATP luminescence, 72 h; Potency, µM (top dose mostly 46.1 µM), usual class: cytotoxic; actives 1.4% (n = 400,000); AID 1347075; also: % is scaled to controls: 0 for no effect and ±100 for the full control effect; nearly all actives have a fitted effect of over 60% in size
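Parental KB-3-1 adenocarcinoma cells in phenol-red-free DMEM with 10% FBS were pin-treated with compounds at several concentrations, incubated 72 h at 37 °C, and viability read by CellTiter-Glo luminescence; concentration-effect curves were fitted after normalization.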
KB-V1 cytotox – kills drug-selected multidrug resistant KB-V1 cells; actives 3.4% (n = 400,000); AID 1347076; Potency, µM (doses to about 46.1 µM), most hits filed as cytotoxic; KB-V1 MDR cells viability, CellTiter-Glo, 72 h; also: % is scaled to controls: 0 for no effect and ±100 for the full control effect; nearly all actives have a fitted effect of over 60% in size
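Cells of the MDR subline KB-V1 are plated, dosed with compound at multiple concentrations, and incubated 72 h at 37 degrees C; CellTiter-Glo is then added and luminescence read after 10 min.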
HT1080 IDH1KD tx – HT-1080 IDH1 knockdown cell toxicity (counter line). HT-1080 IDH1 knockdown viability, ATP luminescence, 48 h. Potency, µM (series often up to 46.1 µM), without a hit: at the highest dose activity, negative = toxicity, hits mostly cytotoxic. actives 2% (n = 360,000);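 also: 0% = DMSO wells and -100% = cell-free medium wells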
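Viability of IDH1-knockdown HT-1080 fibrosarcoma cells was assessed by CellTiter-Glo after 48 h at 37 °C with titrated compound; concentration-effect curves were classified by fit quality and response size.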
Starred values were filed as active, the others as inactive; i = inactive; ? = inconclusive; · = not tested or not shown; ! = repeats disagree; [ ] = dose if it differs, or a comment. Shown are actives, neighbours in structure and some others; about 7.9% of the full set was active somewhere. Calls follow the shape of the dose curve; as a rule, active = well fitted curve in the direction sought with a large enough effect; inconclusive = small, poorly fitted or top-dose-only effect, or another doubt; inactive = no such curve, though single readings can be large; an effect the other way counts as inactive or inconclusive. Potency is read from the fitted curve at half-maximal effect.

SMILES	MCF10A rerep	SW480 rerep	HT1080NT lethal	KB-3-1 cytotox	KB-V1 cytotox	HT1080 IDH1KD tx
CN1CCN(CCC(=O)N2c3ccccc3Sc3ccc(C(F)(F)F)cc32)CC1	9.8%	9.0%	-15.0%	i	?	-2.5%
Clc1ccc(C[n+]2csc3ccccc32)cc1	-0.8%	-705.7%	-3.9%	i	23.1µM*	-9.4%
O=c1[nH]ncc(N/N=C\c2ccncc2)c1Cl	15.0%	4.1%	5.6%	i	20.6µM*	2.2%
CC(C)(C)OC(=O)N1CCC(c2c(C(=O)NCC3CCN(C4CCCC4)C3)cnn2-c2cccc(Cl)c2)CC1 (stereo not given)	?	?	?	i	i	18.4µM*
O=C(O)CCCc1ccc2c(c1)CCc1ccccc1-2	-4.9%	-4.1%	3.7%	2.91µM*	2.06µM*	2.0%
COc1ccccc1/C=C\C(=O)NCC(=O)N/N=C/c1cccc(OC)c1O	3.3%	?	?	?	i	14.6µM*
Cn1c(=O)c2c(nc(N3CCCCC3)n2CCSc2nc3ccccc3s2)n(C)c1=O	15.1%	-4.3%	1.8%	i	?	-7.6%
COCCCn1c(C)nnc1SCC(=O)NNC(=O)COc1ccc(Cl)cc1	-9.8%	-3.9%	8.1%	i	i	4.5%
COc1ccc(OC)c(NC(=O)CSc2nnc(CCCO)n2-c2ccccc2)c1	-6.2%	0.7%	-0.1%[9.24 µM]	i	i	-18.9%
CCOc1ccc(-c2cc(C(=O)N3CCN(c4cccc(C(F)(F)F)c4)CC3)c3ccccc3n2)cc1	·	·	·	5.8µM*	?	·
COC(=O)c1ccc(COc2ccccc2/C=C(\C#N)C(=O)Nc2c(C)cc(C)cc2C)cc1	5.8µM*	8.2µM*	9.2µM*	11.6µM*	16.4µM*	18.4µM*
CC(=O)N/N=C/c1c(C)[nH]n(-c2ccccc2)c1=O	-7.9%	25.6%	-17.5%	i	?	-20.6%
O=C(C=P(c1ccccc1)(c1ccccc1)c1ccccc1)c1ccccc1-c1ccccc1C(=O)C=P(c1ccccc1)(c1ccccc1)c1ccccc1	63.5%	13µM*	13µM*	?	i	7.31µM*
O=C(COc1ccc(Cl)cc1)N(Cc1ccccc1)c1ccccn1	?	3.2%	-5.4%	i	i	-13.5%
CN(C)c1cc(O)c(C(=S)Nc2ccccc2)c(N(C)C)c1	?	15.7%	-15.5%	?	16.4µM*	-16.4%
O=C(CN(C(=O)CCC(=O)Nc1ccccn1)c1cccc(F)c1)NCc1ccc2c(c1)OCO2	1.2%	6.0%	0.0%	i	i	2.5%
Cc1nn(Cc2ccc(Cl)cc2Cl)c(C)c1NC(=O)CCl	?	17.7%	?	14.6µM*	18.4µM*	?
CC(C)(C)OC(=O)NCCC(=O)N/N=C/c1cccc2nccnc12	14.3%	-7.1%	-11.3%	i	i	-9.8%
COc1ccc(-n2c(-c3ccc(Br)cc3)c[n+]3c2CCc2ccccc2-3)cc1	18.4µM*	6.3%	?	2.59µM*	i	16.4µM*
Cc1cc(C)nc(Nc2nc(C(N)CCc3ccccc3)cs2)n1 (stereo not given)	·	·	?	i	?	?
CCCCCCSc1ccc([C@H]2N[C@@](C)(C(=O)OC)[C@H]3C(=O)N(C)C(=O)[C@@H]23)cc1	?	?	-18.3%	?	i	-22.0%
COc1ccccc1Nc1ccc([N+](=O)[O-])cc1N	?	-7.5%	-1.3%	?	i	-12.2%
Cc1cccc(-n2cnc(C(=O)N/N=C/c3ccccc3)c2)n1	-10.5%	-1.0%	16.3%	i	i	0.9%
CCC(C)c1ccc(NC(=O)C2CCN(c3ncccn3)CC2)cc1 (stereo not given)	6.9%	?	?	?	18.4µM*	-13.3%
CCOC(=O)CSC1=Nc2ccccc2C2=NC(CCC(=O)NCc3ccc(OC)cc3)C(=O)N12 (stereo not given)	·	·	·	i	?	·
SMILES	MCF10A rerep	SW480 rerep	HT1080NT lethal	KB-3-1 cytotox	KB-V1 cytotox	HT1080 IDH1KD tx
C=CCOc1nc2c(c(=O)n(C)c(=O)n2C)n1Cc1ccc(Cl)cc1	-8.3%	-5.7%	2.7%	?	2.91µM*	18.3%
Cc1cc(C)c(C#N)c(SCc2ccccc2[N+](=O)[O-])n1	12.6%	0.8%	6.9%	i	23.1µM*	8.6%
O=C(NN=Cc1ccc(F)cc1)C1CC1	5.5%	-6.8%	-2.5%	i	i	3.0%
Cc1csc(SCC(=O)Nc2sc3c(c2C#N)CCC3)n1	?	?	-2.8%	?	i	-23.7%
COc1ccc(C(=O)c2no[n+]([O-])c2C(=O)c2ccc(OC)cc2)cc1	9.2µM*	?	?	?	?	8.2µM*
Cc1[nH]c2ccc(C(=O)N3CCCC3)cc2c1C	15.3%	-3.9%	-0.3%	i	?	0.0%
Nc1nc(N)c2nc(-c3ccccc3)c(N)nc2n1	-44.8%	14.3%	2.31µM*	i	i	2.91µM*
COc1ccc(C)cc1S(=O)(=O)N(C)CC(=O)NC1CC1	-1.5%	0.3%	2.2%	i	i	14.8%
CCCc1cc(=O)[nH]c(SCC(=O)NC(=O)NC2CCCC2)n1	-0.8%	-3.4%	0.0%	?	4.11µM*	-14.4%
CCOc1ccc(S(=O)(=O)N(C)C)cc1-c1nc2c(C(C)(C)C)nn(C)c2c(=O)[nH]1	?	5.2%	13.8%	i	?	?
CNC(=O)COC(=O)c1ccccc1C(=O)c1ccc(Cl)c([N+](=O)[O-])c1	5.8µM*	5.8µM*	11.6µM*	i	?	23.1µM*
CCOC(=O)c1c(C)n(-c2ccc(C)cc2)c2ccc(OCC(O)CNCCCO)cc12 (stereo not given)	?	1.6%	?	i	?	23.1µM*
N#Cc1c(NC(=O)CSc2nnc(-c3ccncc3)n2CC2CCCO2)sc2c1CCCC2 (stereo not given)	-1.0%	0.1%	-1.9%	i	i	0.0%
Nc1ccccc1O	?	?	20.6µM*	i	i	18.4µM*
O=C(Nc1cc(C(F)(F)F)ccc1N1CCCCC1)c1cccc([N+](=O)[O-])c1	?	-5.3%	-1.3%	i	16.4µM*	-3.6%
Cc1ccccc1OCc1nc2ccccc2c(=O)n1/N=C/c1cn[nH]c1-c1ccc(Br)cc1	?	?	-2.5%	?	7.31µM*	-2.7%

Screening data: PubChem BioAssay, National Center for Advancing Translational Sciences (NCATS)
